PubChem BioAssay AID1159580 (chemical genetic matrix, 2015)
Hit rate of the full screen: of about 5,500 compounds, about 2,000 (36%) were called active. About 18% were inconclusive and are not listed. No stated cut-off is given here; in the data, active means normalized growth mostly below about 0.91 (no sharp cut-off); inconclusive means no clear call, values can overlap the other calls; inactive means mostly above about 0.92. The list shows a part of the results.

Assay: chemical genetic growth profiling, strain panel (AID 1159580);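 further: tested at 20 µM; growth read once vehicle control cultures reached saturation at 30 °C; 1 = growth at the plate median or of vehicle wells; lower values mean less growth of the strain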
Details: S. cerevisiae deletion strains, growth OD

Measured: normalized growth

CCN1CCN(c2cc3c(cc2F)c(=O)c(C(=O)O)cn3C2CC2)CC1
active: locus YLR320W, strain mms22, hits give low values 0.854
inactive: locus YAL021C, strain ccr4, hits give low values 1.04 | locus YAL026C, strain drs2, hits give low values 1.01 | locus YAL030W, strain snc1, hits give low values 1.01 | locus YBL061C, strain skt5, hits give low values 1.01 | locus YBR009C, strain hhf1, hits give low values 1 | locus YBR023C, strain chs3, hits give low values 1.01 | locus YBR171W, strain sec66, hits give low values 1.02 | locus YBR231C, strain swc5, hits give low values 1.02 | locus YBR279W, strain paf1, hits give low values 1.01 | locus YCL011C, strain gbp2, hits give low values 1.01 | locus YCL016C, strain dcc1, hits give low values 0.997 | locus YCL061C, strain MRC1, hits give low values 1.01 | locus YCL069W, strain vba3, hits give low values 1.01 | locus YCR088W, strain abp1, hits give low values 1.01 | locus YDL005C, strain med2, hits give low values 1.02 | locus YDL040C, strain nat1, hits give low values 1.01 | locus YDR001C, strain nth1, hits give low values 1.01 | locus YDR069C, strain doa4, hits give low values 1 | locus YDR137W, strain rgp1, hits give low values 0.969 | locus YDR159W, strain sac3, hits give low values 1.01 | locus YDR195W, strain ref2 1.04 | locus YDR297W, strain sur2, hits give low values 1.01 | locus YDR334W, strain swr1, hits give low values 1.02 | locus YDR335W, strain msn5, hits give low values 1.03 | locus YDR392W, strain spt3, hits give low values 1 | locus YEL003W, strain gim4, hits give low values 1.01 | locus YEL037C, strain rad23, hits give low values 1.01 | locus YEL061C, strain CIN8 (second series), hits give low values 1.02 | locus YER015W, strain faa2, hits give low values 1.01 | locus YER016W, strain bim1, hits give low values 0.995 | locus YER111C, strain swi4, hits give low values 1.02 | locus YER155C, strain BEM2 (second series), hits give low values 1.01 | locus YFR010W, strain ubp6, hits give low values 1.01 | locus YGL167C, strain pmr1, hits give low values 1.02 | locus YGL173C, strain kem1, hits give low values 1 | locus YGL227W, strain vid30, hits give low values 1.01 | locus YGL240W, strain doc1, hits give low values 0.997 | locus YGL253W, strain hxk2, hits give low values 1.01 | locus YHR013C, strain ard1, hits give low values 1.04 | locus YHR027C, strain rpn1, hits give low values 1.02 | locus YHR030C, strain SLT2, hits give low values 0.992 | locus YHR079C, strain IRE1, hits give low values 0.986 | locus YHR142W, strain chs7, hits give low values 1.02 | locus YJL092W, strain hpr5, hits give low values 1.01 | locus YJL095W, strain BCK1 (second series), hits give low values 1.02 | locus YJL095W, strain BCK1, hits give low values 0.995 | locus YJL115W, strain asf1, hits give low values 0.989 | locus YJL129C, strain trk1, hits give low values 1.03 | locus YJL154C, strain vps35, hits give low values 1.02 | locus YJL164C, strain tpk1, hits give low values 1.01 | locus YJL166W, strain qcr8, hits give low values 1 | locus YJL187C, strain SWE1, hits give low values 1.01 | locus YJR066W, strain TOR1, hits give low values 0.962 | locus YKL160W, strain elf1, hits give low values 1 | locus YKR026C, strain gcn3, hits give low values 1.01 | locus YKR091W, strain srl3, hits give low values 1 | locus YLL001W, strain dnm1, hits give low values 1.02 | locus YLL026W, hits give low values 1 | locus YLL041C, strain sdh2, hits give low values 1.01 | locus YLR027C, strain aat2, hits give low values 1.01 | locus YLR113W, strain HOG1, hits give low values 1.03 | locus YLR221C, strain rsa3, hits give low values 1.01 | locus YLR258W, strain gsy2, hits give low values 1.01 | locus YLR262C, strain YPT6 (second series), hits give low values 0.962 | locus YLR342W, strain FKS1, hits give low values 1.02 | locus YLR357W, strain rsc2, hits give low values 0.994 | locus YLR370C, strain arc18, hits give low values 1.02 | locus YLR384C, strain iki3, hits give low values 1 | locus YML120C, strain ndi1, hits give low values 1.01 | locus YMR058W, strain fet3, hits give low values 1.01 | locus YMR125W, strain sto1, hits give low values 1.02 | locus YMR129W, hits give low values 1.01 | locus YMR205C, strain PFK2, hits give low values 1 | locus YMR231W, strain pep5, hits give low values 1.02 | locus YNL071W, strain lat1, hits give low values 1.02 | locus YNL183C, strain NPR1, hits give low values 0.935 | locus YNL209W, strain ssb2, hits give low values 1.03 | locus YNL248C, strain rpa49, hits give low values 1.01 | locus YNL322C, strain KRE1 (second series), hits give low values 1 | locus YNR049C, strain mso1, hits give low values 1.01 | locus YOR001W, strain rrp6, hits give low values 1.01 | locus YOR070C, strain gyp1, hits give low values 1.02 | locus YOR080W, strain dia2, hits give low values 0.992 | locus YOR083W, strain WHI5, hits give low values 1.01 | locus YOR106W, strain vam3, hits give low values 0.994 | locus YOR231W, strain MKK1, hits give low values 0.981 | locus YOR265W, strain rbl2, hits give low values 1.01 | locus YOR270C, strain vph1, hits give low values 1.03 | locus YOR290C, strain snf2, hits give low values 0.957 | locus YPL051W, strain arl3, hits give low values 1.01 | locus YPL078C, strain atp4, hits give low values 1.02 | locus YPL106C, strain sse1, hits give low values 0.998 | locus YPL240C, strain hsp82, hits give low values 1.01 | locus YPL256C, strain CLN2, hits give low values 0.986
